According to PubChem BioAssay (EPA / NIEHS):
Records with an inconclusive call do not appear. Activity calls are given as the source filed them. How the source made its calls: active means hit-call score of the fitted dose curve at least 0.9, where 1 is the maximum; inconclusive means response in the unintended direction; inactive means score below 0.9.

test: CCTE_Mundy_HCI_hNP1_CellTiter: CCTE's Cell Titer-Glo 2 Assay in human neuroprogenitor cells for Viability, Mundy Lab (AID 2284241);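 on AC50: a hit is a drop in ATP luminescence versus DMSO meaning reduced viability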
Description: CCTE_Mundy_HCI_hNP1_CellTiter is a multiplexed, cell-based-readout assay that uses neural stem cells derived from a neuroepithelial cell lineage of WA09 embryonic cells with measurements taken at […] after chemical dosing in a microplate: 96-well plate.CCTE_Mundy_HCI_hNP1_CellTiter is one component of the CCTE_Mundy_HCI_hNP1_CellTiter assay. It measures cell viability related to ATP content using Luminescent Reporter.Data from the assay component CCTE_Mundy_HCI_hNP1_CellTiter was analyzed at the endpoint CCTE_Mundy_HCI_hNP1_CellTiter in the positive analysis fitting direction relative to DMSO as the negative control and baseline of activity. Using a type of viability reporter, loss -of-signal activity can be used to understand viability effects.
Human neural progenitor cells (hNP1) were obtained as cryopreserved cells from ArunA Biomedical, Athens Georgia. Cells are plated on pre-coated poly-L-ornithine/laminin clear bottom and opaque 96 well plates (day 0). Plates are placed in a 37 °C, 5% CO2 incubator for 40 to 44 hours at which time plates are removed from the incubator and 10 uL of a freshly made chemical solution is added to each well. Cell viability was based on number of cells per field or determined in sister plates using the CellTiter-Glo luminescent assay (Promega) which measures the amount of ATP present in each well. Twenty-four hours after chemical treatment, 50ul of CellTiter-Glo assay buffer was added to each well and the plate incubated for 30min at room temperature. Luminescence was then recorded in each well using a FLUOstar Optima plate reader (BMG LABTECH, Cary, NC).

Compound	outcome	AC50
CS(=O)(=O)c1ccc(C(=O)C2C(=O)CCCC2=O)c([N+](=O)[O-])c1	inactive	
CN/C(=N\[N+](=O)[O-])NCc1cnc(Cl)s1	inactive	
CC1(C)C(C=C(Cl)Cl)C1C(=O)OC(C#N)c1cccc(Oc2ccccc2)c1 (stereo unspecified)	inactive	
CCNC(=O)NC(=O)C(C#N)=NOC	inactive	
CS(=O)(=O)c1cc(C(F)(F)F)ccc1C(=O)c1cnoc1C1CC1	inactive	
CCSC(=O)N1CCCCCC1	inactive	
COP(=S)(OC)SCn1nnc2ccccc2c1=O	inactive	
CC(C)(C)C(=O)C(Oc1ccc(Cl)cc1)n1cncn1 (stereo unspecified)	inactive	
O=C(Nc1ccccc1-c1ccc(Cl)cc1)c1cccnc1Cl	inactive	
C=C(C)CN(CC)c1c([N+](=O)[O-])cc(C(F)(F)F)cc1[N+](=O)[O-]		31.5 µM (active)
CCN(CC)c1nc(C)cc(OP(=S)(OC)OC)n1		71.4 µM (active)
CCOP(=O)(OCC)Oc1nc(Cl)c(Cl)cc1Cl	inactive	
CNC(=O)Oc1cccc2ccccc12	inactive	
N#CN=C1SCCN1Cc1ccc(Cl)nc1	inactive	
COC(=O)N(C(=O)N1CO[C@@]2(C(=O)OC)Cc3cc(Cl)ccc3C2=N1)c1ccc(OC(F)(F)F)cc1	inactive	
Cc1c(COC(=O)[C@@H]2[C@H](/C=C(\Cl)C(F)(F)F)C2(C)C)cccc1-c1ccccc1		9.1 µM (active)
